# Sampled rows, rich in hits. Any-hit rate of the full collection: about 1.8%.
# PI4K2A inh: blocks human PI4K2A kinase activity. Q9BTU6. purified PI4K2A, ADP-Glo luminescence, 1 h; stronger effect = lower value. activity change, negative = inhibition, % at 76.9 µM. 0.13% of 420,000 active; in the data active = activity change below about -50%; inconclusive = mostly about -30% to -49%;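 also: -100% = wells without enzyme as full effect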
#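 PI4K2A activity was measured by ADP-Glo luminescence: enzyme (4 ug/mL stock) and phosphatidylinositol (1.2 mM stock) in Tris pH 7.5/MgCl2/EGTA/Triton X-100 buffer were reacted with ATP (300 microM stock) for one hour at ambient temperature.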
# PI5P4K alpha inh: inhibitors of human PI5P4K alpha. PI5P4Kalpha enzyme, ADP-Glo luminescence, 60 min; stronger effect = lower value. max response, %. 1.2% of 330,000 active. P48426; active = max response of -50% or lower; inconclusive = between -30% and -50%; inactive = -30% or higher; also: value at the top dose of about 77 µM
#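 Enzyme plus substrate dispensed, test compounds pinned in, then ATP (5 microM final) added. After 60 min at RT, ADP-Glo reagent 1 for 45 min and reagent 2 for 30 min preceded luminescence imaging.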
# Six1-Eya2 inh: blocks human Six1 binding to Eya2; AID 651725; 0.56% of 360,000 active; AlphaScreen GST-Six1/His-Eya2 binding, biochemical; stronger effect = lower value; activity change, % (concentration not given with the values)
# Target sequence (O00167 whole entry, looked up): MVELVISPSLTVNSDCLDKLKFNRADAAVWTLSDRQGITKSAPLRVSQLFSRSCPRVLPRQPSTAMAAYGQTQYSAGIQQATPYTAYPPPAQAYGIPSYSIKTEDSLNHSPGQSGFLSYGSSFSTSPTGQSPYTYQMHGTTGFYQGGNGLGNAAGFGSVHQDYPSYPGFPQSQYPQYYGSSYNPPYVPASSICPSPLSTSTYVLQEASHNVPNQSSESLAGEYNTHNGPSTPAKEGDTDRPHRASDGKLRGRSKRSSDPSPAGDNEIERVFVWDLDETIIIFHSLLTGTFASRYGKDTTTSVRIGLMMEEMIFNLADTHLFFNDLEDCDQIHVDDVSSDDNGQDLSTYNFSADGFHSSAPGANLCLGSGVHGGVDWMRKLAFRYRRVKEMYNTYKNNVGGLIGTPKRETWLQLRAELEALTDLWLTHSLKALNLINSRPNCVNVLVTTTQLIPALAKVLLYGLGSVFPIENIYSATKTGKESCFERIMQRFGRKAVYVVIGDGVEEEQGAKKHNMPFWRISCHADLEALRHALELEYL
# Target sequence (Q15475 whole entry, looked up): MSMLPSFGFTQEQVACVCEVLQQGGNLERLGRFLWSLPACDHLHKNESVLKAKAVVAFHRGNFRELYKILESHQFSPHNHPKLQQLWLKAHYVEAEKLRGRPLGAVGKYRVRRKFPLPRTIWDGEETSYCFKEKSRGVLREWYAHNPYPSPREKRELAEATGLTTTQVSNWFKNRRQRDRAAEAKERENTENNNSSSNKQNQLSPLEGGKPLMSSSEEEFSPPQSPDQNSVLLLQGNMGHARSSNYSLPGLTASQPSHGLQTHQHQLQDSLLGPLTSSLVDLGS
#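 AlphaScreen with GST-Six1 and His-Eya2 (5X mix: 250 nM and 500 nM), glutathione donor and nickel acceptor beads; buffer 50 mM Tris pH 8.0, 300 mM NaCl, 1 mM TCEP; 1 h at 37 C in the dark.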
# CtBP-E1A inh: CtBP/E1A binding inhibition; 0.49% of 340,000 active; AlphaScreen GST-E1A/His-CtBP binding, 1536-well; stronger effect = lower value; activity change, % (test concentration not listed)
#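 GST-E1A and His-tagged CtBP (125 nM each as 5X stock) were preincubated with pin-transferred compound for 2 h at 37 °C in the dark, then glutathione donor and nickel acceptor beads were added for 1 h before AlphaScreen reading.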
# pAkt inh: blocks phosphorylation of Akt | 0.32% of 360,000 active | Neuro2A IGF-stimulated pAkt S473 HTRF, 20 min; stronger effect = lower value | activity change, % for hits at 50 µM; in the data active = activity change below about -80%; inconclusive = mostly about -51% to -80%
#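 Neuro2A cells (4,500/well, DMEM with 0.5% FBS) were treated with compound at a single 50 µM final concentration, stimulated with 6 nM IGF for 20 min at 37 °C, and lysed. Phospho-Akt Ser473 was read by HTRF as 665/615 ratio ×10^4.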
# * = called active by the depositor; i = inactive; ? = inconclusive; nt = no result given. Rule as the data show it, unless noted: active = activity change below about -65%; inconclusive = mostly about -30% to -63%; inactive = weaker than that. Unless noted, % is scaled to controls: 0 for no effect and ±100 for the full control effect.
SMILES,PI4K2A inh,PI5P4K alpha inh,Six1-Eya2 inh,CtBP-E1A inh,pAkt inh
CCn1cc(C(=O)NC(=S)Nc2ccccc2Br)cn1,-5.3,-60.3*,2.2,1.1,i
CC(=O)Nc1ccc(SCC(=O)N(CCC#N)c2cc(C)cc(C)c2)cc1,0.1,-0.4,-5.5,-3.2,-109.9%*
COc1ccc2[nH]c(=O)c(CN(Cc3cccs3)C(=S)Nc3cccc(C)c3)cc2c1,0.5,18.1,4.4,3.0,i
N#CCSc1nnc(SCC#N)s1,5.6,-75.0*,-2.5,4.0,i
CCCOc1cc(N)ccc1C(=O)OCCN(CC)CC,0.1,2.0,2.8,6.2,i
CCc1c(C)nc2ncnn2c1N1CCC(C(=O)Nc2ccccc2)CC1,4.7,nt,-2.6,0.0,?
CCOC(=O)c1ccc(NC(=O)c2ccco2)cc1,2.3,0.1,-4.1,nt,i
Cn1nnc2cc(NC(=O)Nc3ccccc3F)ccc21,-14.7,-12.4,-6.5,-15.5,i
CC(C)(C)NC(=O)CCN(/N=C/c1ccncc1)C1=NS(=O)(=O)c2ccccc21,1.5,0.5,-67.9*,-82.1*,i
CCOC(=O)C(c1ccccc1)C(Nc1ccc(F)cc1)c1ccccn1 (configuration not stated),1.1,2.0,-0.3,nt,i
COc1cc2[nH]c(=S)nc(NCCC(C)C)c2cc1OC,-5.2,-0.6,-86.6*,-88.9*,i
COc1ccc(C(C(=O)NC(C)(C)C)N(CCc2ccccc2)C(=O)CCC(=O)Nc2cc(C)on2)cc1 (configuration not stated),-11.0,9.7,-17.9,-8.7,i
CN1C(=O)N(CC(=O)NCc2ccc(Cl)cc2Cl)C(=O)C12CCCCC2,-8.8,-1.6,-6.0,-11.1,i
Cc1ccc(NC(=O)CCC(=O)N/N=C/c2coc3ccc(F)cc3c2=O)cc1,1.0,-23.8,-0.3,-0.1,i
CC(=O)Nc1nc(C)c(C(C)=O)s1,0.8,-2.3,0.0,1.3,-105.9%*
COc1ccc(-c2coc3c(C)c4oc(=O)c(CC(=O)O)c(C)c4cc23)cc1,-4.7,-23.8,-22.7,-0.3,i
COc1ccccc1N=c1oc2cc(O)ccc2cc1C(N)=O,-51.6*,-70.7*,-26.9,-9.5,i
CC(C)C1NC2(C(=O)c3ccccc3C2=O)C2C(=O)N(c3ccc(F)cc3)C(=O)C12 (configuration not stated),-22.0,0.2,-6.6,-10.2,-120.2%*
Cc1nn(Cc2ccccc2)c(C)c1NC(=O)CSc1nc(C2CC2)nc2c1cnn2-c1ccccc1,-4.0,-7.2,-1.3,-0.7,-114.0%*
C[C@]12CC[C@@H]3c4cc(O)c(O)cc4CC[C@H]3[C@@H]1CC[C@@H]2O,-2.5,-61.7*,-14.7,0.3,i
COC(=O)c1ccc(CSc2nc3ccccc3s2)o1,-1.5,nt,14.0,34.2,i
Cn1c(NCc2ccccc2)nc2cc(-c3ccccc3)sc2c1=O,2.0,0.8,-6.4,-3.2,i
O=C(c1cc2ccccc2oc1=O)N1CCN(Cc2ccc3c(c2)OCO3)CC1,-3.7,-2.5,0.4,-2.2,i
CN(C)c1ccc2c(c1)C(=NO)c1ccccc1-2,-1.6,46.6,-65.8*,0.5,i
O=C(Nc1cc(Sc2ccccn2)cc([N+](=O)[O-])c1)c1ccc(Cl)cc1,-3.5,5.6,-18.2,-21.7,i
SMILES,PI4K2A inh,PI5P4K alpha inh,Six1-Eya2 inh,CtBP-E1A inh,pAkt inh
O=C(Nc1nc(-c2ccc(S(=O)(=O)N3CCCC3)cc2)cs1)c1ccco1,-5.8,-4.5,-68.7*,-85.2*,i
O=S1(=O)N=C(N(CCO)/N=C/c2ccncc2)c2ccccc21,4.3,-3.6,-80.0*,-77.9*,i
COc1ccc(CCN2CC(O)=C(c3nc4ccccc4c(=O)[nH]3)C2=N)cc1OC,-5.5,nt,-4.8,-13.7,i
COc1cc(/C=N/NC(=O)CCN2CCN(c3ccccc3)CC2)cc(OC)c1OC,-3.5,-7.3,-82.5*,-80.5*,i
COc1ccc(NC(=O)NC(C)(C(F)(F)F)C(F)(F)F)cc1,1.2,?,-0.8,-7.0,i
Cc1cccc(C)c1Nc1nnc(SCC(=O)c2ccc(Br)s2)s1,0.7,-19.8,2.1,-5.6,i
Cc1cc(C)cc(NS(=O)(=O)c2ccc3oc(=O)ccc3c2)c1,4.3,nt,1.3,1.4,i
CSCCC(NS(=O)(=O)c1ccc(Cl)cc1)C(=O)N1CCN(c2ccccc2)CC1 (configuration not stated),0.3,1.4,2.6,5.2,i
O=C(O)c1cc(N2C(=O)C=CC2=O)cc(N2C(=O)C=CC2=O)c1,-24.5,-77.7*,-74.1*,-11.3,i
Cc1cccnc1NC(=O)CNC(=O)c1sc2ccccc2c1Cl,-0.6,-2.2,-4.6,-3.4,i
COc1cccc(C(=O)Nc2ccc(C(=O)O)cc2)c1,-63.9*,-19.6,7.6,-0.1,i
CCc1nc(-c2ccccc2O)n(-c2ccccc2)n1,7.8,-1.5,7.3,10.4,i
C#CCOCCOCCOCCNc1nc(N2CCN(C(=O)CCCCCCCCCCNC(=O)[C@H](CCCCN)n3cc(CCCC(=O)O)nn3)CC2)nc(N2CCN(C(=O)CCCCCCCCCCNC(=O)[C@H](CCCN=C(N)N)n3cc(C[C@@H](C)CC)nn3)CC2)n1,-4.1,?,-17.7,-17.9,i
CCN(CC)S(=O)(=O)c1cccc(C(=O)N/N=C/c2cccc(O)c2O)c1,-2.1,-12.8,-87.1*,-93.2*,i
N#CC1(Nc2cccc(Cl)c2)CCCC1,0.3,-9.8,1.2,-0.1,i
CCOC(=O)C1=C(C)N(CCCC(=O)O)C(=O)NC1c1ccc(OC)cc1 (configuration not stated),-2.3,-70.6*,6.6,2.4,i
O=C(NC1CC1)c1ccc(NC(=O)C2CCCC2)cc1,-2.2,-0.6,-7.2,3.1,i
N=C1/C(=C/c2ccc(-c3cccc(C(=O)O)c3)o2)C(=O)N=C2SC(CC(=O)N3CCOCC3)=NN12,-6.5,-83.4*,?,-16.0,i
COc1cc(/C=C/C=C2/CC/C(=C/C=C/c3ccc(O)c(OC)c3)C2=O)ccc1O,?,-92.7*,?,-0.7,i
COc1ccc2[nH]c3c(NCCCOC(C)C)ncnc3c2c1,?,-3.1,0.0,0.0,i
O=C(Cn1ncc(Cl)c(Cl)c1=O)NC(=O)NC1CCCCC1,-10.9,-50.4*,-6.2,12.7,i
Nc1ccc(Br)c2c1C(=O)c1ccccc1C2=O,4.0,9.4,?,-75.2*,i
O=c1c(N2CCOCC2)coc2ccccc12,-4.5,-2.9,16.7,nt,i
COc1ccc(N/N=C(/Oc2ccc([N+](=O)[O-])cc2)C(C)=O)cc1,8.0,-3.8,-6.1,-9.2,-113.5%*
O=C1NN(c2cccc(Br)c2)C(=O)/C1=C/c1ccc(-c2cc([N+](=O)[O-])ccc2O)o1,1.3,-85.6*,-7.3,nt,i
Oc1c(CN2CCCCC2)ccc2cccnc12,-10.2,-0.7,-80.4*,-93.4*,i
COc1ccc(Cn2nnnc2C(c2ccccc2Cl)N2CCN(C)CC2)cc1 (configuration not stated),-5.1,7.1,8.4,2.1,i

# Screens as filed in PubChem.
